Data published in PubChem BioAssay (Tox21).
Values joined by “and” are separate entries in the source; they are usually repeats but may differ in a detail not shown here. Identical values can stand only once. Records with an inconclusive call do not appear. Entries that show only a call come without a potency. The source holds several records for some structures; these can differ, active in one and inactive in another. Active and inactive are the calls of the source. Unless noted, calls come from the whole dose curve; as a rule, active = well fitted curve in the direction sought with a large enough effect in the repeat runs; inconclusive = weak or mixed curves; inactive = no such curve, though single readings can be large; an effect the other way counts as inactive or inconclusive.

Experiments:
[1] = biological target: Progesterone receptor (Homo sapiens) (UniProt P06401); assay: qHTS assay to identify small molecule agonists of the progesterone receptor (PR) signaling pathway (AID 1346784; calls by dose curve; note: nearly all actives have a fitted effect of over 30% in size; note: potency is the fitted concentration of half-maximal effect)
Outline: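 Using charcoal-stripped serum (2%) to limit endogenous steroids, PR-UAS-bla HEK 293T cells received compounds for 16 hr at 37C after 6 hr plating; beta-lactamase FRET fluorescence was recorded following 2 hr substrate loading at room temperature.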

[2] = biological target: Progesterone receptor (Homo sapiens) (UniProt P06401); assay: qHTS assay to identify small molecule antagonists of the progesterone receptor (PR) signaling pathway (AID 1346795; active = well fitted inhibition curve with a large enough effect in the signal ratio in the repeat runs, not every such curve was filed as active; the % refers to the signal ratio; note: potency is the fitted concentration of half-maximal effect)
Outline: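 Inhibition of R5020-induced (1 nM final) beta-lactamase reporter signal in PR-UAS-bla HEK293T cells was scored by FRET fluorescence after overnight (16 hr) compound treatment.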

[3] = qHTS assay to identify small molecule agonists of the progesterone receptor (PR) signaling pathway - cell viability counter screen (AID 1346799; calls by dose curve; note: nearly all actives have a fitted effect of over 45% in size; note: potency is the fitted concentration of half-maximal effect)
Outline: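 Cytotoxicity in PR-bla HEK293T cells: 16 h compound, 37C; CellTiter-Glo added post-FRET read; luminescence after 30 min RT.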

[4] = qHTS assay to identify small molecule antagonists of the TGF-beta/Smad signaling pathway - cell viability counter screen (AID 1346824); note: nearly all actives have a fitted effect of over 50% in size
Outline: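 SBE-bla HEK 293T cells, incubated overnight, then compound plus 0.25 ng/mL TGF-beta1 (stock added) for 5 hr at 37 C. Viability was read in the same wells by CellTiter-Glo luminescence after 30 min at room temperature.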

[5] = qHTS assay to identify small molecule agonists of the TGF-beta/Smad signaling pathway - cell viability counter screen (AID 1346829); note: top concentration of the series differs between compounds; nearly all actives have a fitted effect of over 45% in size
Outline: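 After overnight seating at 37 C and 5% CO2, reporter cells got compounds for 5 hr and FRET substrate for 2 hr; cell viability then came from CellTiter-Glo luminescence.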

[6] = qHTS assay to identify small molecule agonists of the TGF-beta/Smad signaling pathway (AID 1346859; active = well fitted activation curve with a large enough effect in the signal ratio in the repeat runs, not every such curve was filed as active; the % refers to the signal ratio; note: series mostly up to about 77 µM)
Outline: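 Stable Smad binding element-beta-lactamase HEK 293T cells; 5 hr compound exposure at 37 C under 5% CO2; 2 hr room-temperature substrate step; fluorescence excited at 405 nm, collected at 460 nm and 530 nm.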

[7] = biological target: Thyrotropin-releasing hormone receptor (Homo sapiens) (UniProt P34981); assay: qHTS assay to identify small molecule antagonists of the thyrotropin-releasing hormone receptor (TRHR) signaling pathway (AID 1346877; active = well fitted inhibition curve with a large enough effect in the repeat runs, not every such curve was filed as active; note: series mostly up to about 51 µM)
Outline: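 Antagonist mode: after a 5 min room-temperature compound exposure, cells were stimulated with 1 nM (final) TRH. Dye-loaded TRHR-HEK293 cells were used, and calcium-dependent fluorescence was followed for 3 min, with 15-point titrations run in triplicate.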

[8] = biological target: Thyrotropin-releasing hormone receptor (Homo sapiens) (UniProt P34981); assay: qHTS assay to identify small molecule agonists of the thyrotropin-releasing hormone receptor (TRHR) signaling pathway (AID 1346891; calls by dose curve; note: potency is the fitted concentration of half-maximal effect;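 for activation: HEK293 cells expressing TRHR with calcium dye readout; series mostly up to about 58 µM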)
Outline: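 In 1536-format, 1500 TRHR-Hek293 cells per well grew 18 h, took up calcium dye for 2 h at 37 °C, received compound, and were read kinetically; 15-point titrations, triplicates.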

[9] = Human pregnane X receptor (PXR) small molecule agonists, qHTS cell viability counter screen (AID 1346977); note: nearly all actives have a fitted effect of over 50% in size; note: potency is the fitted concentration of half-maximal effect
Outline: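 Readout is CellTiter-Fluor fluorescence from PXR-Luc HepG2 cells. Plated cells rested 5hr, then were treated with compounds for 24hr at 37C and 5% CO2, with reagent present during the last hour.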

[10] = qHTS assay to identify small molecule antagonists of the progesterone receptor (PR) signaling pathway - cell viability counter screen (AID 1346798); note: series mostly up to about 92 µM; nearly all actives have a fitted effect of over 50% in size
Outline: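 ATP content as viability readout: CellTiter-Glo luminescence, 30 min room temperature, in PR-UAS-bla HEK293T cells after 16 hr compound/R5020 treatment at 37C and 5% CO2.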

Chain of Thyrotropin-releasing hormone receptor (Homo sapiens) (P34981 whole entry, looked up): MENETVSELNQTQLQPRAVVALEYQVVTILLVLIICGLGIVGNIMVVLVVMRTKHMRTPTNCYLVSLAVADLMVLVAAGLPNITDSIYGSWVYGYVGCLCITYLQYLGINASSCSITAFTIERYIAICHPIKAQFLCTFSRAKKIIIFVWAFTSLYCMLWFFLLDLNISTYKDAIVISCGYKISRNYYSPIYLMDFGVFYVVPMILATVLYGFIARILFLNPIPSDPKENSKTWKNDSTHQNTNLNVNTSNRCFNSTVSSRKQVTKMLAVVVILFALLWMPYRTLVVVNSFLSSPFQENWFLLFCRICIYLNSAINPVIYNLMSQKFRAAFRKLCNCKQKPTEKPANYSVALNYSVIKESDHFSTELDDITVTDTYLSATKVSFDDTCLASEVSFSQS
Chain of Progesterone receptor (Homo sapiens) (P06401 whole entry, looked up): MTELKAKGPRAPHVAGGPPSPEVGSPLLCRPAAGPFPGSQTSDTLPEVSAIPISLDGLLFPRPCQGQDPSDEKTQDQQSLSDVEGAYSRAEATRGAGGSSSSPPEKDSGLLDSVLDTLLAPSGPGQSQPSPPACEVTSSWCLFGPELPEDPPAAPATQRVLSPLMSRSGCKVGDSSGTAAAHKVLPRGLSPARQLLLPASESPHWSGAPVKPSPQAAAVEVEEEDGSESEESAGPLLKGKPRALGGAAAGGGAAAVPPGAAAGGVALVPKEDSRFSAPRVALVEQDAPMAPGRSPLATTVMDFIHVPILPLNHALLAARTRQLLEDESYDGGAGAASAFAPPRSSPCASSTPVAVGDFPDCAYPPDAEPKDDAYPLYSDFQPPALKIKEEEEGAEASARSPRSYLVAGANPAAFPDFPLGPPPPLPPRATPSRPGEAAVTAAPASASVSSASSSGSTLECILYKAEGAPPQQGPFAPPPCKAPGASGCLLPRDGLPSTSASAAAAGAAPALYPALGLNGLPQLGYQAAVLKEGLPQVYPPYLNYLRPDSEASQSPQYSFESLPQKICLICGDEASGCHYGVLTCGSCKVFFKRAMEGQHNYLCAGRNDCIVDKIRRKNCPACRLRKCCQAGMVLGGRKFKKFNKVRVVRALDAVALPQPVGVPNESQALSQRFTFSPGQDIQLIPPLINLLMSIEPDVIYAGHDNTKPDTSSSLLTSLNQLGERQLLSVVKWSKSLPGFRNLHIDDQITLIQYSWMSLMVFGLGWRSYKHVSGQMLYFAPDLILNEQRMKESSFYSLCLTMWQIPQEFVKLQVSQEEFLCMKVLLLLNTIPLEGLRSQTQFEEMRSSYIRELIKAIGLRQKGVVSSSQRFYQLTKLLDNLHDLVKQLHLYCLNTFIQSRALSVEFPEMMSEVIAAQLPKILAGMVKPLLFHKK

SMILES	Potency [1]	Potency [2]	Potency [3]	Potency [4]	Potency [5]	outcome [6]	outcome [7]	Potency [8]	Potency [9]	Potency [10]
C/C=C/c1ccc(O)c(OC)c1	inactive	inactive	inactive	inactive	inactive	inactive	inactive	inactive		
Cc1c(N(C)C)c(=O)n(-c2ccccc2)n1C	inactive	inactive	inactive		inactive	inactive				
CC(=O)CCC(C)C	inactive	inactive	inactive	inactive	inactive	inactive	inactive	inactive and 17.4 µM (active)		
Cn1cnc2c1c(=O)[nH]c(=O)n2C	inactive	inactive	inactive	inactive	inactive	inactive	inactive	inactive		
O=C(O)CN(CC(=O)O)CC(=O)O	inactive	inactive	inactive	inactive	inactive	inactive	inactive	inactive	inactive	
CC(=O)c1ccc(S(=O)(=O)NC(=O)NC2CCCCC2)cc1	inactive	inactive	inactive	inactive	inactive	inactive	inactive	inactive	inactive	
O=C(O)CCCCC1CCSS1 (stereo unspecified)	inactive	inactive	inactive		inactive	inactive	inactive	inactive	inactive	
C=CCOC(=O)CC(C)C	inactive	inactive	inactive	inactive	inactive	inactive	inactive	inactive		
N[C@@H](Cc1c[nH]c2ccccc12)C(=O)O	inactive	inactive	inactive		inactive	inactive	inactive	inactive		
C=C(C)OC(C)=O	inactive	inactive			inactive	inactive	inactive	inactive		inactive
CCCCCCCC(=O)OCC(O)CO (stereo unspecified)	inactive	inactive	inactive		inactive	inactive	inactive	inactive		
CCCCC/C(C=O)=C\c1ccccc1	inactive	inactive	inactive		inactive	inactive			inactive	
C[C@]12C[C@H](O)[C@H]3[C@@H](CCC4=CC(=O)CC[C@@]43C)[C@@H]1CC[C@@H]2C(=O)CO	971 nM (active)	inactive		inactive	inactive	inactive				
O=C(O)Cc1cccc2ccccc12	inactive and 1.37 µM (active)	inactive	inactive and 21.7 µM (active)		inactive	inactive	inactive	inactive	inactive	
COC(=O)c1ccc(O)cc1	inactive	inactive	inactive		inactive	inactive	inactive	inactive		
C1CNCCN1	inactive	inactive			inactive	inactive	inactive	inactive	inactive	inactive
N[C@@H](Cc1c[nH]c2ccc(O)cc12)C(=O)O	inactive	inactive	inactive		inactive	inactive	inactive	inactive	inactive	
C[C@]12CC[C@@H]3c4ccc(O)cc4C[C@@H](CCCCCCCCCS(=O)CCCC(F)(F)C(F)(F)F)[C@H]3[C@@H]1CC[C@@H]2O (stereo partly specified)	inactive	1.72 µM (active)	inactive	inactive	inactive	inactive	inactive	inactive		
CCCCCCCCCCCCCCCCCC(=O)OCC(O)CO (stereo unspecified)	inactive	inactive			inactive	inactive	inactive	inactive	inactive	inactive
O=C1CCCCCN1	inactive	inactive	inactive	inactive	inactive	inactive				
NC(N)=NC(N)=NCCc1ccccc1	inactive	inactive			inactive	inactive				
O=C1OC(c2ccc(O)cc2)(c2ccc(O)cc2)c2ccccc21	inactive	24.3 µM (active)		inactive	inactive	inactive			50.1 µM (active) and inactive	
Cc1cnc(NC(=O)C2=C(O)c3ccccc3S(=O)(=O)N2C)s1	inactive	inactive			inactive	inactive	inactive	inactive	inactive	
COCC(C)N (stereo unspecified)			inactive	inactive	inactive	inactive	inactive	inactive	inactive	inactive
CC(C)Cc1ccc(C(C)C(=O)O)cc1 (stereo unspecified)	inactive	inactive			inactive	inactive	inactive	inactive	inactive	

SMILES	Potency [1]	Potency [2]	Potency [3]	Potency [4]	Potency [5]	outcome [6]	outcome [7]	Potency [8]	Potency [9]	Potency [10]
OC[C@@H](O)[C@@H](O)[C@H](O)[C@H](O)CO	inactive	inactive		inactive	inactive	inactive				
CC(C)=CCC/C(C)=C/CO	inactive	inactive			inactive	inactive			inactive	
CCCCOCCOCCSC#N					inactive	inactive	inactive	inactive		
C#C[C@]1(O)CC[C@H]2[C@@H]3CCC4=CC(=O)CC[C@@H]4[C@H]3CC[C@@]21CC		inactive			inactive	inactive			inactive	
C[C@]12C=CC(=O)C=C1CC[C@@H]1[C@@H]2C(=O)C[C@@]2(C)[C@H]1CC[C@]2(O)C(=O)CO	inactive				inactive	inactive			inactive	inactive
Oc1cccc(O)c1	inactive	inactive			inactive	inactive			inactive	
COc1cc2c(c(OC)c1OC)-c1ccc(OC)c(=O)cc1[C@@H](NC(C)=O)CC2	inactive			inactive	inactive	inactive				
Nc1cccc(N)c1			inactive	inactive	inactive	inactive	inactive	inactive		inactive
NC(=O)NO	inactive	inactive		inactive	inactive	inactive	inactive	inactive		
CCCCNC(=O)NS(=O)(=O)c1ccc(N)cc1	inactive	inactive		inactive	inactive	inactive	inactive	inactive		
NCCNc1cccc2ccccc12	inactive	inactive		inactive	inactive	inactive	inactive	inactive	50.1 µM (active) and inactive	
O=c1c(-c2ccc(O)cc2)coc2cc(O)cc(O)c12	inactive	23.9 µM (active) and 17.2 µM (active) and 13.3 µM (active)			inactive	inactive				
CC(C)CC(C)CC(O)CC(C)C (stereo unspecified)	inactive	inactive		inactive	inactive	inactive	inactive	inactive	inactive	
Cc1c(N(C)CS(=O)(=O)O)c(=O)n(-c2ccccc2)n1C	inactive	inactive		inactive	inactive	inactive	inactive	inactive		
COc1ccc(O)cc1	inactive	inactive		inactive	inactive	inactive	inactive	inactive	inactive	
C[C@]12CC[C@@H]3c4ccc(O)cc4CC[C@H]3[C@@H]1CCC2=O	inactive		inactive	inactive	inactive	inactive	inactive	inactive	inactive	inactive
C#C[C@]1(O)CC[C@H]2[C@@H]3CCc4cc(O)ccc4[C@H]3CC[C@@]21C	271 nM (active)				inactive	inactive	inactive	inactive		
CCN1CCCC1=O			inactive	inactive	inactive	inactive	inactive	inactive	inactive	inactive
NC(=O)c1ccc([N+](=O)[O-])cc1Cl	inactive	inactive			inactive	inactive	inactive	inactive		
CC(C)(C)NCC(O)c1ccc(O)c(CO)c1 (stereo unspecified)	inactive	inactive		inactive	inactive	inactive	inactive	inactive	inactive	
CN/C(=C\[N+](=O)[O-])NCCSCc1ccc(CN(C)C)o1	inactive	inactive			inactive	inactive	inactive	inactive	inactive	
Cc1cccc(Nc2cc(Cl)nc(SCC(=O)O)n2)c1C	inactive		inactive	inactive	inactive	inactive	inactive	inactive		
CN(C)Cc1cc(CN(C)C)c(O)c(CN(C)C)c1	inactive	inactive			inactive	inactive	inactive	inactive		
CC(O)COc1ccccc1 (stereo unspecified)	inactive	inactive		inactive	inactive	inactive			inactive	
CCn1cc(C(=O)O)c(=O)c2ccc(C)nc21	inactive	inactive			inactive	inactive	inactive	inactive		
